{"source": "the supplement of paper PMC7184167", "note": "Counter-ions that a name gives are not always drawn."}
{"system": "replication-induced senescent mouse newborn dermal fibroblasts (NBF)", "assay": "relative cell viability of senescent cells (fraction); higher = less killing of senescent cells", "settings": "1 µM; 3 days", "experimental": "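Replication-induced senescent newborn mouse skin fibroblasts (NBFs) in 24-well plates were treated with a Selleck FDA-approved drug library at 1 µM for 3 days.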"}
{"smiles": "Nc1ccc(S(=O)(=O)Nc2ccccn2)cc1", "note": "[Sulfapyridine]", "relative cell viability": 0.951}
{"smiles": "NC(=O)N1c2ccccc2CC(=O)c2ccccc21", "note": "[Oxcarbazepine]", "relative cell viability": 0.905}
{"smiles": "CC(=O)OCC(=O)[C@@]12N=C(C)O[C@@H]1C[C@H]1[C@@H]3CCC4=CC(=O)C=C[C@]4(C)[C@H]3[C@@H](O)C[C@@]12C", "note": "[Deflazacort]", "relative cell viability": 1.04}
{"smiles": "C[C@]12C=CC(=O)C=C1CC[C@@H]1[C@@H]2C(=O)C[C@@]2(C)[C@H]1CC[C@]2(O)C(=O)CO", "note": "[Prednisone]", "relative cell viability": 0.875}
{"smiles": "CO[C@H]1/C=C/O[C@@]2(C)Oc3c(C)c(O)c4c(O)c(c5c(nc6cc(C)ccn65)c4c3C2=O)NC(=O)/C(C)=C\\C=C\\[C@H](C)[C@H](O)[C@@H](C)[C@@H](O)[C@@H](C)[C@H](OC(C)=O)[C@@H]1C", "note": "[Rifaximin]", "relative cell viability": 0.971}
{"smiles": "CCN1CCN(C(=O)N[C@@H](C(=O)N[C@@H]2C(=O)N3C(C(=O)O)=C(CSc4nnnn4C)CS[C@H]23)c2ccc(O)cc2)C(=O)C1=O", "note": "[Cefoperazone]", "relative cell viability": 1.03}
{"smiles": "CCC(C)(C)C(=O)O[C@H]1C[C@@H](C)C=C2C=C[C@H](C)[C@H](CC[C@@H]3C[C@@H](O)CC(=O)O3)[C@H]21", "note": "[Simvastatin]", "relative cell viability": 0.965}
{"smiles": "NC(=O)C1CCCc2c1[nH]c1ccc(Cl)cc21", "note": "(stereo unspecified) [Selisistat (EX 527)]", "relative cell viability": 0.498}
{"smiles": "C[C@@H](Oc1cc(-c2cnn(C3CCNCC3)c2)cnc1N)c1c(Cl)ccc(F)c1Cl", "relative cell viability": 0.71}
{"smiles": "Cc1cnc(C(=O)O)c[n+]1[O-]", "note": "[Acipimox]", "relative cell viability": 0.938}
{"smiles": "CN(C)c1cc(NC(=O)CNC(C)(C)C)c(O)c2c1CC1CC3C(N(C)C)C(=O)C(C(N)=O)=C(O)C3(O)C(=O)C1=C2O", "note": "(stereo unspecified) [Tigecycline]", "relative cell viability": 0.694}
{"smiles": "CC(=O)Nc1ccc(O)cc1", "note": "[Acetaminophen]", "relative cell viability": 0.803}
{"smiles": "CNC(=C[N+](=O)[O-])NCCSCc1ccc(CN(C)C)o1", "note": "[Ranitidine Hydrochloride]", "relative cell viability": 1.1}
{"smiles": "CN(C/C=C/C#CC(C)(C)C)Cc1cccc2ccccc12", "note": "[Terbinafine]", "relative cell viability": 0.403}
{"smiles": "CC1COc2c(N3CCN(C)CC3)c(F)cc3c(=O)c(C(=O)O)cn1c23", "note": "(stereo unspecified) [Ofloxacin]", "relative cell viability": 1}
{"smiles": "CCCCC1=NC2(CCCC2)C(=O)N1Cc1ccc(-c2ccccc2-c2nnn[nH]2)cc1", "note": "[Irbesartan]", "relative cell viability": 0.868}
{"smiles": "CCCc1nc(C(C)(C)O)c(C(=O)OCc2oc(=O)oc2C)n1Cc1ccc(-c2ccccc2-c2nnn[nH]2)cc1", "note": "[Olmesartan Medoxomil]", "relative cell viability": 0.252}
{"smiles": "CC(C)OC(=O)C(C(=O)OC(C)C)=C1SC=CS1", "note": "[Malotilate]", "relative cell viability": 1.04}
{"smiles": "C=C1/C(=C\\C=C2/CCC[C@]3(C)[C@@H]([C@H](C)/C=C/[C@H](C)C(C)C)CC[C@@H]23)C[C@@H](O)C[C@@H]1O", "note": "[Doxercalciferol]", "relative cell viability": 1.22}
{"smiles": "CCCCC(=O)O[C@]1(C(=O)CO)[C@@H](C)C[C@H]2[C@@H]3CCC4=CC(=O)C=C[C@]4(C)[C@@]3(F)[C@@H](O)C[C@@]21C", "note": "[Betamethasone Valerate]", "relative cell viability": 1.15}
{"smiles": "CN(C)CC/C=C1/c2ccccc2Sc2ccc(Cl)cc21", "note": "[Chlorprothixene]", "relative cell viability": 1.1}
{"smiles": "CC(C)NCC(O)COc1ccc(CCOCC2CC2)cc1", "note": "(stereo unspecified) [Betaxolol HCl]", "relative cell viability": 1.1}
{"smiles": "CC(C)[C@H](N)C(=O)OCCOCn1cnc2c(=O)nc(N)[nH]c21", "note": "[Valaciclovir HCl]", "relative cell viability": 0.909}
{"smiles": "CC(C)c1cc(-c2n[nH]c(=O)n2-c2ccc3c(ccn3C)c2)c(O)cc1O", "note": "[Ganetespib (STA-9090)]", "relative cell viability": 0.0837}
{"smiles": "NC(=O)c1ncn([C@@H]2O[C@H](CO)[C@@H](O)[C@H]2O)c1N", "note": "[AICAR (Acadesine)]", "relative cell viability": 1.02}
{"smiles": "NS(=O)(=O)c1cc2c(cc1Cl)N=CNS2(=O)=O", "note": "[Chlorothiazide]", "relative cell viability": 0.952}
